This is a sample that favours compounds with a hit; in the whole collection about 9.5% have one here.
NS1 function inh: influenza NS1 inhibition; AID 2326; hit rate 0.4% among 270,000; Potency, µM (top dose mostly 46.1 µM), without a hit: at the top dose activity, positive = more growth; calls by dose curve; further: actives are rising curves; nearly all actives have a fitted effect of over 50% in size
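A cell-based growth assay was used: compounds that relieve NS1-induced slow growth of budding yeast raise OD600. Assay medium was yeast nitrogen base with ammonium sulphate and -URA supplement, pH 6.0, with 2% galactose.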
SARS PLpro yeast: blocks SARS-CoV papain-like protease in a yeast assay; S. cerevisiae expressing SARS-CoV PLpro, growth rescue; Potency, µM (series often up to 32.9 µM), for inactives: at the highest dose activity, positive = growth rescue, hits mostly activators; hit rate 0.19% among 330,000; AID 485353; calls by dose curve; further: 0% is about no effect; nearly all actives have a fitted effect of over 55% in size
Pf growth 96h: P. falciparum growth inhibition at 96 hour, primary screen for plastid delayed-death inhibitors; AID 504834; Potency, µM (doses to about 28.7 µM), for the others: at the highest dose activity change, negative = inhibition, most hits filed as inhibitors; P. falciparum luciferase reporter growth, 96 h; hit rate 6.9% among 320,000; further: on the % scale 0 is the no-effect control and ±100 the full control effect
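Readout is luminescence from an integrated firefly luciferase in P. falciparum. Red cells, 2% hematocrit and 0.05% parasitemia final, were cultured with compound through two parasite generations (96 hours) at 37 C, 5% CO2.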
RE007 growth inh: less growth of the S. pombe RE007 Vpr strain; AID 651644; Potency, µM (titrated, usually from 92.2 µM), inactives show at the highest dose activity change, negative = less growth, most hits filed as inhibitors; S. pombe RE007 Vpr strain, BacTiter-Glo ATP luminescence, 24 h; hit rate 0.21% among 360,000; active means well fitted falling curve with a large enough effect; inconclusive means small, poorly fitted or top-dose-only effect; inactive means no such curve, though single readings can be large or run the other way; further: on the % scale 0 is the no-effect control and ±100 the full control effect; nearly all actives have a fitted effect of over 50% in size
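Fission yeast RE007 carrying one integrated HIV-1 vpr copy, seeded at OD 0.01 in PMG+AL medium with 23 nL pinned compound. Grown 24 h at 30 degrees; viability read by BacTiter-Glo luminescence after 5 min.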
Pf growth 48h: P. falciparum growth inhibition at 48 hours (one generation) | P. falciparum luciferase growth in erythrocytes, 48 h | Potency, µM (series often up to 28.7 µM), without a hit: at the highest dose activity change, negative = inhibition, most hits filed as inhibitors | hit rate 5.9% among 310,000 | AID 504832; further: on the % scale 0 is the no-effect control and ±100 the full control effect
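A one-generation exposure of luciferase-tagged malaria parasites in RPMI 1640/Albumax erythrocyte culture, 37 C and 5% CO2. Inhibition is inferred from decreased luminescence after adding detection reagent.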
Numbers without * were called inactive; ? = inconclusive; . = not tested or not shown; [ ] = another dose, or the depositor's remark. Unless noted, the call rests on the fitted dose curve; in most records, active means well fitted inhibition curve with a large enough effect; inconclusive means small, poorly fitted or top-dose-only effect, or another doubt; inactive means no such curve, though single readings can be large or run the other way. Potency means the concentration at half of the fitted maximal effect.

SMILES	NS1 function inh	SARS PLpro yeast	Pf growth 96h	RE007 growth inh	Pf growth 48h
Cn1ncc(Oc2ccc([N+](=O)[O-])cc2)c(Cl)c1=O	4%	3%	-1%	3%	7%
COc1cc(NC(=O)c2cc(S(=O)(=O)N3CCCCC3)ccc2N2CCOCC2)cc(OC)c1	.	9%	?	2%	?
CCOC(=O)N1CCN(C(=O)C2CCCN(Cc3nc(-c4ccc(Cl)cc4)oc3C)C2)CC1 (stereo not drawn)	-1%	-2%	10µM*	-20%	.
COc1ccc(NC(=O)c2sc3ncnc(N4CCN(c5ccccn5)CC4)c3c2C)cc1Cl	-100%	.	?	-24%	6.6µM*
CCOC(=O)NC(O)C(=O)c1ccc(F)cc1 (stereo not drawn)	.	0%	?	17%	-18%
Cc1ccc(-c2cc(C(=O)NN3CCOCC3)c3cc(Br)ccc3n2)o1	3%	0%	5.2µM*	-7%	-4%
Cc1ccc(S(=O)(=O)N2CCOCC2)cc1NC(=O)COC(=O)CCC(=O)c1ccc(F)cc1	.	-1%	1%	-21%	24%
O=C(CCCn1c(SCc2cc(=O)n3cc(Cl)ccc3n2)nc2ccccc2c1=O)NCC1CCCO1 (stereo not drawn)	4%	1%	10µM*	10%	6.6µM*
O=C(Nc1cccc(C(F)(F)F)c1)NC1CCCCC1	-5%	3%	.	1%	.
CCCS(=O)(=O)c1c(S(=O)(=O)CCC)c2cnccn2c1C(=O)c1ccc(OC)cc1	1%	-1%	?	6%	10µM*
Cc1ccc(S(=O)(=O)NC(=O)Nc2c(C)n(C)n(-c3ccccc3)c2=O)cc1	12%	-3%	12µM*	-3%	10%
COc1ccc(C(CNC(=O)COc2cccc(C)c2)N2CCCC2)cc1 (stereo not drawn)	.	-3%	13µM*	-1%	?
COc1ccc(-c2cccc(NC(=O)c3cccs3)c2)nn1	.	3%	7.4µM*	1%	9.3µM*
COc1cc(O)c(C(CCN2CCCCC2)c2ccc3c(c2)OCO3)c(OC)c1 (stereo not drawn)	0%	-2%	0.47µM*	-22%	0.93µM*
Cc1nnc(SCC(=O)NC(=O)Nc2ccc3c(c2)OCCO3)n1N	-2%	-1%	-5%	1%	16%
CCc1ccc(N2CC(C(=O)Nc3ccccc3N3CCCC3)CC2=O)cc1 (stereo not drawn)	.	.	.	-16%	.
O=C(Nc1cccc2ncccc12)c1cc([N+](=O)[O-])ccc1Cl	2%	-1%	12µM*	7%	5%[0.00184 µM]
CCOC(=O)N1CCN(C(=O)/C(=C\c2ccc(SC)cc2)NC(=O)c2ccccc2)CC1	-9%	1%	-14%	-9%	?
O=C1CC(SCc2nc3ccccc3[nH]2)C(=O)N1c1ccc(Cl)cc1 (stereo not drawn)	-16%	-33%	4%	16µM*	17%
O=Nc1c(O)[nH]c2ccc(F)cc12	.	-1%	-18%[5.75 µM]	5%	3%
CSc1ccccc1C(=O)C1CCCN(C(=O)c2ccc(N3CCOCC3)cc2)C1 (stereo not drawn)	0%	1%	10µM*	-3%	-14%
CCCCN(CCCC)CC(O)COc1ccccc1Br (stereo not drawn)	4%	2%	93%	-18%	4.1µM*
O=S(=O)(c1ccccc1)C1CC1(c1ccccc1)c1ccccc1 (stereo not drawn)	.	.	.	-6%	.
CCCCCCCCNC(=S)NCCN1CCCCC1	.	4%	0%	-23%	8.3µM*
O=C(c1cc(C2CC2)nn1-c1ccccc1)N1CCN(S(=O)(=O)c2c(F)cccc2F)CC1	.	10%	?	15%	7.4µM*
SMILES	NS1 function inh	SARS PLpro yeast	Pf growth 96h	RE007 growth inh	Pf growth 48h
Cc1cnc(C(=O)O)cn1	.	.	-7%	.	1%
Cn1cc(S(=O)(=O)N2CCOCC2)cc1C(=O)NCCc1ccccc1	14%	-1%	66%	8%	-6%
CCN(CC)C(=O)CCSc1nnc(-c2ccco2)o1	.	2%	?	2%	123%
CCOC(=O)N1CCN(C(=O)c2ccc3c(SCC(=O)O)c4c(nc3c2)CCCC4)CC1	8%	8%	12µM*	6%	-5%
O=C(Nc1cccc(S(=O)(=O)N2CCOCC2)c1)C1COc2ccccc2O1 (stereo not drawn)	.	-4%	42%	-19%	1%
COc1ccc(C(=O)NCCc2ccccc2F)cc1OC1CCN(C(C)=O)CC1	3%	5%	31%	-7%	?
Cc1ccc(S(=O)(=O)N2CCCC(C(=O)NCC3CCCO3)C2)cc1 (stereo not drawn)	-1%	3%	25%	37%	3%
Cc1[nH]nc(-c2cccnc2)c1N=NN(C)C	.	.	.	1%	.
Cc1nnc(NC(=O)C2CC(=O)N(C(C)c3ccccc3)C2)s1 (stereo not drawn)	3%	4%	45%	2%	4%
CN1CCC(N(C)S(=O)(=O)c2ccc(NC(=O)COc3ccc(Cl)cc3)cc2)CC1	.	0%	4.1µM*	5%	8.3µM*
CCOC(=O)c1c(NC(=O)CSc2nc3nc(C)cc(C)n3n2)sc(CC)c1C	-3%	?	5%	-7%	21%
O=C(NNC(=S)NC1CCCCC1)c1ccccc1O	.	?	2.3µM*	-1%	39%
COc1nc(OC)nc(N2CCC(C(=O)NCc3ccco3)CC2)n1	9%	0%	11%	1%	-15%
CC(C)(C)OC(=O)[C@H](Cc1ccccc1)NC(=O)c1[nH]cnc1C(=O)Nc1ccc(Cl)cc1	?	2%	?	7%	?
O=C(CCc1ccc(F)c(F)c1)NC1CCCN(Cc2ccc(Cl)cc2)C1 (stereo not drawn)	-4%	-2%	9.3µM*	-7%	-22%
FC(F)(F)C(F)(F)c1nc2nc(Cl)c(Cl)nc2[nH]1	.	.	.	4%	.
COc1ccc(C(CCNCc2ccc(N(C)C)cc2)c2ccccc2)cc1 (stereo not drawn)	-4%	1%	?	11%	15µM*
CCOc1ccc(N2C(=O)C3Sc4[nH]c(=O)sc4C(c4ccc(OC)c(OC)c4)C3C2=O)cc1 (stereo not drawn)	15%	0%	24%	1%	17%
COc1ccc2ncc(S(=O)(=O)c3ccccc3)c(N3CCN(c4ccccc4)CC3)c2c1	13%	-3%	13µM*	15%	7.4µM*
CCc1ccc(/C=c2\s/c(=C\C(=O)C(C)(C)C)[nH]c2=O)cc1	-93%	-28%	.	-2%	3.3µM*
c1ccc(-c2nc3ccccc3c3nc4ccccc4n23)cc1	2%	-16%	-15%	2%	13%
Cc1cc(Cl)ccc1NC(=O)CN1CCN(C(=O)c2ccco2)CC1	3%	7%	-7%	-5%	10µM*
O=C(Nc1ccccc1)N1CCC(c2nc(-c3ccc(S(=O)(=O)N4CCOCC4)cc3)no2)CC1	-1%	0%	8.3µM*	-10%	?

Bioassay records from PubChem BioAssay.
